The values that follow come from PubChem BioAssay (EPA / NIEHS).

One may read the AC50 as the concentration at which the activity in the assay is half-maximal.

SMILES strings stand for the structures. Results filed as inconclusive are left out. Active and inactive are the calls of the source. Rule for the calls: active = hit-call score of the fitted dose curve at least 0.9, where 1 is the maximum; inconclusive = response in the unintended direction; inactive = score below 0.9.

Sequence of rat Adenylate Cyclase, Forskolin Stimulated, Adcy5 (gene 64532) (Q04400 whole entry, looked up): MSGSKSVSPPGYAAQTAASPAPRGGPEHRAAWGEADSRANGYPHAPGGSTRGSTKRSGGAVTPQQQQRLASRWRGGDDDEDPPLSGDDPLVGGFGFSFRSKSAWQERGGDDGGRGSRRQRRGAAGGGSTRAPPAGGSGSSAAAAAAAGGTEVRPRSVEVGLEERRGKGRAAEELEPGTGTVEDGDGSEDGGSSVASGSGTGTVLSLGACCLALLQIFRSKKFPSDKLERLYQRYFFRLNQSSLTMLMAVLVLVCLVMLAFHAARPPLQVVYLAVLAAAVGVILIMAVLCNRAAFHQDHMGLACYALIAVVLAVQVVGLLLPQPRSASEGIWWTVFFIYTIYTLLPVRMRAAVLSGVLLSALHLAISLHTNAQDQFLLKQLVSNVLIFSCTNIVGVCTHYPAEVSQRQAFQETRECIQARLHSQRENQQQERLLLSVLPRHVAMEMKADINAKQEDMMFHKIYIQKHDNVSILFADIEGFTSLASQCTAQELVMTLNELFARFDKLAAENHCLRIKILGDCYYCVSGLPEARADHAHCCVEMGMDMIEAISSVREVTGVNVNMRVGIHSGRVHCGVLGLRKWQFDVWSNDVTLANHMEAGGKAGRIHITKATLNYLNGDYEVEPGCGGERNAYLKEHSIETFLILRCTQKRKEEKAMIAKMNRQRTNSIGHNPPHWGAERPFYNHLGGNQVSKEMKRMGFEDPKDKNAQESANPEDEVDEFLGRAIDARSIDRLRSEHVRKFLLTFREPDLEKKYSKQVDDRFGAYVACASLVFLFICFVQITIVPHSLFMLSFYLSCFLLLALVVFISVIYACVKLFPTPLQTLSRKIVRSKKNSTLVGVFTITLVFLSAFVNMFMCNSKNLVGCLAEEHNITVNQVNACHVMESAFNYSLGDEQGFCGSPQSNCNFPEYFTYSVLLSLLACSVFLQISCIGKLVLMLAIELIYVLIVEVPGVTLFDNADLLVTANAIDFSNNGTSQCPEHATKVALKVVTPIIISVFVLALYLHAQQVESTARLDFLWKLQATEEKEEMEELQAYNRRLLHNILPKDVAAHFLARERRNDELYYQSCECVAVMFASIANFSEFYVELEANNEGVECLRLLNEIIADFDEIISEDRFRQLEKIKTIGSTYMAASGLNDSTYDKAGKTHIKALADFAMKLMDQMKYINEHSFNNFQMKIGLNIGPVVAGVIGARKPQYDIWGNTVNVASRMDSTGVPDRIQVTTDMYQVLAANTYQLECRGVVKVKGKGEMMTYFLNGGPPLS

This assay addresses rat Adenylate Cyclase, Forskolin Stimulated, Adcy5 (gene 64532) (UniProt Q04400). Put plainly: NVS_ENZ_rACFSKBinding: NovaScreen (NVS) Enzymatic Assay for rat Adenylate Cyclase, Forskolin Stimulated (AID 2283232). The procedure: NVS_ENZ_rACFSKBinding is a biochemical, single-readout assay that uses extracted gene-proteins from Rat forebrain membranes in a tissue-based cell-free assay. Measurements were taken 1 hour after chemical dosing in a 48-well plate.NVS_ENZ_rACFSKBinding is one of one assay component(s) measured or calculated from the NVS_ENZ_rACFSKBinding assay. It is designed to make measurements of enzyme activity, a form of enzyme reporter, as detected with scintillation counting signals by Filter-based radiodetection technology.Data from the assay component NVS_ENZ_rACFSKBinding was analyzed into 1 assay endpoint. This assay endpoint, NVS_ENZ_rACFSKBinding, was analyzed in the positive analysis fitting direction relative to DMSO as the negative control and baseline of activity. Using a type of enzyme reporter, loss-of-signal activity can be used to understand changes in the enzymatic activity as they relate to the gene Adcy5. Furthermore, this assay endpoint can be referred to as a primary readout, because this assay has produced multiple assay endpoints where this one serves a enzymatic activity function. To generalize the intended target to other relatable targets, this assay endpoint is annotated to the lyase intended target family, where the subfamily is adenylyl cyclase.
Binding assays used specific radioligands (tritiated, iodinated) with non-radioactive competitive displacement ligands in agonist or antagonist protocols (as indicated) and various reference compounds and inhibitors to titrate specific binding to receptors and transporters. Most enzyme assays (CYPs, kinases, phosphatases, proteases, HDACs) used recombinant protein and specific substrates (fluorescence mostly, some colorimetric and radioactive) and inhibitors, followed by a biochemical separation of substrate and product. All assays for the biochemical HTS were initially run in duplicate at a single concentration (10 uM for CYP450 assays and 25 uM for all others). Assay-chemical combinations meeting a pre-defined threshold (e.g., 30% inhibition and other criteria defined below) were then run in singleton concentration-response format with maximum concentration of 20 uM for CYPs and 50 uM for all others. Each assay was run with positive and negative controls, and concurrent controls on every plate. The follow-up (secondary) screen tested active chemical-pairs in concentration series, as well as a few additional assays not tested in the primary screen, some selected negative inactives, and several cases re-run in the concentration series for confirmatory purposes.
As for `CCN(CC)C(=S)SSC(=S)N(CC)CC`, the AC50 was 6.29 µM (active).
For `OCCC(F)(F)C(F)(F)C(F)(F)C(F)(F)C(F)(F)C(F)(F)F`, the outcome was inactive.
With `Cc1occc(=O)c1O`, the result was inactive.
In the case of `O=P(OC(CCl)CCl)(OC(CCl)CCl)OC(CCl)CCl`, the result was inactive.
Consider `O=C(OC[C@H]1O[C@@H](OC(=O)c2cc(O)c(O)c(OC(=O)c3cc(O)c(O)c(O)c3)c2)[C@H](OC(=O)c2cc(O)c(O)c(OC(=O)c3cc(O)c(O)c(O)c3)c2)[C@@H](OC(=O)c2cc(O)c(O)c(OC(=O)c3cc(O)c(O)c(O)c3)c2)[C@@H]1OC(=O)c1cc(O)c(O)c(OC(=O)c2cc(O)c(O)c(O)c2)c1)c1cc(O)c(O)c(OC(=O)c2cc(O)c(O)c(O)c2)c1`, for which the molecule was called inactive.
For `CN(C)c1ccc(N=NS(=O)(=O)O)cc1`, the molecule was called inactive.
Take `NCc1cccc(C2CCN(C(=O)c3ccc(C#Cc4ccccc4F)o3)CC2)c1`: the call was inactive.
Consider `S=C(S)NCCNC(=S)S.[Mn+2].[S-]C([S-])=NCCN=C([S-])[S-].[Zn+2]`, for which the molecule was classed as inactive.
`Nc1ccc(Nc2ccccc2)cc1`: the AC50 was 39.6 µM (active).
Still for that read-out and setting: then `N#CSCSc1nc2ccccc2s1`, with 25 µM (active).
As for `COCCOC[C@H](CC1(C(=O)NC2CCC(C(=O)O)CC2)CCCC1)C(=O)Oc1ccc2c(c1)CCC2` (stereo partly drawn), the molecule was classed as inactive.
On the same count and under the same terms, then `S=C([S-])NCCNC(=S)[S-].[Mn+2]`, with “inactive”.
Take `O=c1[nH]sc2ccccc12`: the AC50 was 16.2 µM (active).
